# Hit rate of the full screen: of about 290,000 compounds, about 570 (0.2%) were called active. Inconclusive results (about 1%) are left out. The sample holds actives, similar compounds and a random draw of the others, so the mix is not that of the screen. Rule as the data show it: active = inhibition mostly above about 51% (no sharp cut-off); inconclusive = no clear call, values can overlap the other calls; inactive = mostly below about 53%.
# Molecular target: Voltage-dependent N-type calcium channel subunit alpha-1B (Homo sapiens) (UniProt Q00975)
# Assay: disruptors of CaV2.2 binding to Mint1 – biochemical, HTRF (AID 2073)
# Settings: HTRF protein-protein interaction, Mint1-CaV2.2, at 20 µM, stronger effect = higher value
# [1] = measured here: average of repeat tests
# Chain of Voltage-dependent N-type calcium channel subunit alpha-1B (Homo sapiens) (Q00975 whole entry, looked up): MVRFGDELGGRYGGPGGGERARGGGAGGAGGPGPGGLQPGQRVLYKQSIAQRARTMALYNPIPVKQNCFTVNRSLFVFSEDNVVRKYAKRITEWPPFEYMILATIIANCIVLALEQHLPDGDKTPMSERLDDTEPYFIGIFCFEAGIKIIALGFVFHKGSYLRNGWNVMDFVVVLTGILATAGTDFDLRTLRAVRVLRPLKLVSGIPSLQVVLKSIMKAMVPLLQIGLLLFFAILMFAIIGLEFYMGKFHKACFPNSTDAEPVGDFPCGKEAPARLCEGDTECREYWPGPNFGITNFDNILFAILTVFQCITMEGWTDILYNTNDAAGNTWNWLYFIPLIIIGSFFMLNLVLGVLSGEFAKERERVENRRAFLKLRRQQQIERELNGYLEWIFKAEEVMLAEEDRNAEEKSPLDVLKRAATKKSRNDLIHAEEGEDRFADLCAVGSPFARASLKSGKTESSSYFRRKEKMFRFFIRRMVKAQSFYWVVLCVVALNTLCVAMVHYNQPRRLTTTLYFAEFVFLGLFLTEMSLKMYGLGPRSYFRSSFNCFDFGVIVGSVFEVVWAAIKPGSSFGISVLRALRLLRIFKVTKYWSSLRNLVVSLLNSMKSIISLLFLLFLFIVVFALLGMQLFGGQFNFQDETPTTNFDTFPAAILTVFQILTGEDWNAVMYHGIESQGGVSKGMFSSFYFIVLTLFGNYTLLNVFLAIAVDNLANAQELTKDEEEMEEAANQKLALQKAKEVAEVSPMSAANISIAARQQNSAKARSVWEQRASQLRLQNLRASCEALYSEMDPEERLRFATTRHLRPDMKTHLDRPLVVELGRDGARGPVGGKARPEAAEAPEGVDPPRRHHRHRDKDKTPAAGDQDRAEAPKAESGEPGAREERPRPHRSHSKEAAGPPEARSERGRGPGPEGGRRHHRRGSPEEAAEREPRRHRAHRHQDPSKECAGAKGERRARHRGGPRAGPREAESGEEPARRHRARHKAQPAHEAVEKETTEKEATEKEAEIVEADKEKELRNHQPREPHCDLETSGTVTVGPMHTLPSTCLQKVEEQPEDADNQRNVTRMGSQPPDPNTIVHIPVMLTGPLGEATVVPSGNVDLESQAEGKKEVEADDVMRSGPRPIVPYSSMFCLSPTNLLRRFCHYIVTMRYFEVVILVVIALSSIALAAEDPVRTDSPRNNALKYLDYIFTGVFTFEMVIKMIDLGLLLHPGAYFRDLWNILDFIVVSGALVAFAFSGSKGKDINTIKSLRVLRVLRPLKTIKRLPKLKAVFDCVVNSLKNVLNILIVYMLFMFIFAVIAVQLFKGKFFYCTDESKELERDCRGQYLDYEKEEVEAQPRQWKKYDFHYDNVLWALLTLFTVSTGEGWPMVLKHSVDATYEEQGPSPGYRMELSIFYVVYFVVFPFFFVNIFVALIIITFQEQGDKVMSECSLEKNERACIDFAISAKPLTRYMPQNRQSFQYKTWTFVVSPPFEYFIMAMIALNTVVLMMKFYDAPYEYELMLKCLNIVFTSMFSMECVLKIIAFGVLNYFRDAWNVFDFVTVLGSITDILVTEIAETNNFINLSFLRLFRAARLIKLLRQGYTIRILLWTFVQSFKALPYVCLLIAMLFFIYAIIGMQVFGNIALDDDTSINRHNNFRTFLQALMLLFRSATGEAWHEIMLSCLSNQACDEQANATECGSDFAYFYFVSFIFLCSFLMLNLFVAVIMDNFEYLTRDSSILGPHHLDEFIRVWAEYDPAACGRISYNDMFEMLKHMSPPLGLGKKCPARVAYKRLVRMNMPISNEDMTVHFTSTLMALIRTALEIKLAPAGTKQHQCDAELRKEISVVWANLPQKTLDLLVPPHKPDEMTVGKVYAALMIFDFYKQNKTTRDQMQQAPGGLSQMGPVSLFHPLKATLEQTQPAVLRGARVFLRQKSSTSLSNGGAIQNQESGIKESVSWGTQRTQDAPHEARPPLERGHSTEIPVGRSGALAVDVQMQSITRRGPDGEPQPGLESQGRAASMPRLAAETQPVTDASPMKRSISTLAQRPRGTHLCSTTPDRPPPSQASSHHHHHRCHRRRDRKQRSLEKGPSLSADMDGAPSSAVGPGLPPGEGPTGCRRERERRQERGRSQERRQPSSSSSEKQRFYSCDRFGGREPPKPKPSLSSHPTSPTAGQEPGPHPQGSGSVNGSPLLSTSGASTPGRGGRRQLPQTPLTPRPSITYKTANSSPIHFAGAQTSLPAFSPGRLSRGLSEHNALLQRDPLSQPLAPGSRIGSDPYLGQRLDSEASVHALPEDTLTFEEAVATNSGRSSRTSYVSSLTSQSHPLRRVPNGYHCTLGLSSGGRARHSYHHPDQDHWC
Structure (SMILES),inhibition,inhibition [1] [%]
CSc1ccccc1OCc1cc(C(=O)NCc2cnc(C)cn2)no1,5.6% (inactive),–
Cc1nc(C)c(C(=O)Nc2ncc([N+](=O)[O-])s2)o1,33.7% (inactive),–
Oc1c(C=Nc2ccccc2)sc(=S)n1Cc1ccccc1,-4.9% (inactive),–
Cc1ccc(NC(=O)NC(=O)CSc2nnnn2C)c(C)c1,-7.8% (inactive),–
O=C(N/N=C/c1ccco1)c1cc(-c2ccc3ccccc3c2)n[nH]1,5.5% (inactive),–
O=C(NCC1CCCO1)/C(=C/c1ccccc1)NC(=O)c1ccccc1 (stereo not given),-11.4% (inactive),–
O=C(Nc1nc(-c2ccco2)c(-c2ccco2)s1)C1CCC1,58.1% (inactive),1.4
CNC(=O)c1c(O)c2cccc3c2n(c1=O)CCC3,22.2% (inactive),–
C=CCOc1ccc(/C=C2\SC(N)=NC2=O)cc1OC,10.2% (inactive),–
Nc1ccc2nc(-c3cc(Cl)c(N)c(Cl)c3)[nH]c2c1,39.9% (inactive),–
O=C(OC1CCCCC1)c1ccc2c(c1)C1C=CCC1C(C(=O)O)N2 (stereo not given),74.8% (active),–
O=c1oc2c(CN3CCCCCC3)c(O)ccc2cc1-c1nc2ccccc2[nH]1,65.1% (active),–
Cc1ccc(C(=O)Nc2ncc([N+](=O)[O-])s2)cc1,11.7% (inactive),–
COC(=O)c1c(NC(=O)COC(=O)c2ccc(O)cc2)sc2c1CCCCC2,5.8% (inactive),–
COc1cccc(NS(=O)(=O)c2ccc3c(c2)C2C=CCC2C(c2ccc(C(=O)O)cc2)N3)c1 (stereo not given),56.4% (active),55
Cc1ccccc1NC(=O)c1c(C)[nH]c(=S)c(C#N)c1-c1ccco1,50.9% (active),–
CCOC(=O)c1cc2c(=O)n3ccccc3nc2n(Cc2ccco2)c1=NC(=O)c1ccccc1OC,10.2% (inactive),–
Cc1nn(CC(=O)NCC2CCCO2)c(C)c1[N+](=O)[O-] (stereo not given),5.2% (inactive),–
COc1ccccc1NC(=O)Cc1cccs1,-5.5% (inactive),–
O=C(COC(=O)/C=C/c1ccco1)NCc1ccccc1,13.7% (inactive),–
O=C(Nc1ccc(C2=NCCN2)cc1)c1ccc(C(=O)Nc2ccc(C3=NCCN3)cc2)c([N+](=O)[O-])c1,30.7% (inactive),–
O=S(=O)(/N=C(/Nc1ccccc1)c1ccccc1O)c1ccccc1,-7.3% (inactive),–
COc1ccc(/C=C/C(=O)N/C(=C\c2ccco2)C(=O)NCCc2nc3ccccc3[nH]2)cc1,4.5% (inactive),–
N#Cc1c(-c2cccc(Br)c2)cc(-c2ccco2)[nH]c1=O,53.9% (active),–
COc1cc(C(=O)N/N=C/c2sc(N3CCOCC3)nc2-c2ccccc2)cc(OC)c1OC,4.4% (inactive),–

Structure (SMILES),inhibition,inhibition [1] [%]
CCc1nn2c(=O)cc(COc3ccc(/C=C4\C(=N)N5N=C(CC(C)C)SC5=NC4=O)cc3)nc2s1,24.6% (inactive),–
Cc1ncc(CO)c(/C=N/NC(=S)Nc2ccc(Cl)c(Cl)c2)c1O,50.4% (inactive),30.4
COc1ccc(Br)cc1/C=c1\sc2nc(-c3ccco3)nn2c1=O,66.4% (active),–
Cn1nc(C(F)(F)F)c(-c2ccc(Br)cc2)c1NC(=O)c1nccnc1C(=O)O,0.4% (inactive),–
CCC(=O)Nc1ccc(C(=O)CSc2nc3ccccc3[nH]2)cc1,54.5% (active),–
CCN1CCN(CCCNC(=O)Cn2nc(C)n3nc(-c4ccccc4)cc3c2=O)CC1,12.1% (inactive),–
CC1(C)Cc2c(c(-c3ccco3)nc3sc4c(NCCCO)ncnc4c23)CO1,5.3% (inactive),–
Clc1cccc(Cl)c1CNc1ccc(N2CCCC2)cc1,31.8% (inactive),–
O=C(Nc1cccc(S(=O)(=O)N2CCCCC2)c1)c1c2c(nc3ccccc13)CCN(Cc1ccccc1)C2,40.8% (inactive),–
C#CCOCCOCCOCCNc1nc(N2CCN(C(=O)[C@H](Cc3ccc(O)cc3)n3cc([C@@H](N)CC(C)C)nn3)CC2)nc(N2CCN(C(=O)[C@H](Cc3cc4ccccc4[nH]3)n3cc([C@@H](N)CC(C)C)nn3)CC2)n1,22.3% (inactive),–
CN(C(=S)Nc1ccc(SC(F)F)cc1)C(c1ccccc1)c1ccccc1,-7.4% (inactive),–
COc1cc(CNc2ccc3[nH]c(=O)[nH]c3c2)ccc1OCC(=O)NC(C)(C)C,43.9% (inactive),–
O=[N+]([O-])c1ccc(N/N=C/c2sc(N3CCOCC3)nc2-c2ccccc2)c(S(=O)(=O)Nc2ccccc2Cl)c1,30.5% (inactive),–
Cc1ccc(-c2nc(CN(C)C3CCOC3)c(C)o2)s1 (stereo not given),7.1% (inactive),–
Cc1ncc(CO)c(/C=N/NC(=S)Nc2cccc(Cl)c2)c1O,53.7% (active),–
COc1ccc(CN(CC(=O)NC(C)C)C(=O)CCC(=O)Nc2nccs2)cc1,9.7% (inactive),–
COC(=O)c1ccccc1NC(=O)CN1CCC(NC(=O)c2ccc(C)cc2)CC1,-3.1% (inactive),–
COc1cccc2c1C(=O)C=C(C)C2=O,-19.2% (inactive),–
CCN(CC)C(=O)C(=O)Nc1ccc(OC)c(Cl)c1,1.5% (inactive),–
O=C(COC(=O)/C=C/c1ccc(F)cc1)NCc1ccco1,8.8% (inactive),–
Cc1ccc(N=c2sc(C)c(C)n2C)cc1,-35.3% (inactive),–
C=C(C)Cn1c(C2CC(=O)N(Cc3ccccc3)C2)nc2ccccc21 (stereo not given),-9.9% (inactive),–
O=C(Nc1ccc(Cc2ccc(NC(=O)N3CCOCC3)cc2)cc1)N1CCOCC1,3.3% (inactive),–
COc1cc(OC)c(C2CC(=O)N3CN(c4ccccc4C)CSC3=C2C#N)cc1OC (stereo not given),73.1% (active),–
Cc1ccc(C)c(S(=O)(=O)NCc2ccc(C(=O)N3CCOCC3)cc2)c1,-3.9% (inactive),–

Structure (SMILES),inhibition,inhibition [1] [%]
CNC(=S)N(CCc1ccccc1)Cc1cc2cc(OC)c(OC)cc2[nH]c1=O,65.8% (active),–
CCCCCCCNC(=O)CC(NS(=O)(=O)c1ccc(NC(C)=O)cc1)C(C)C (stereo not given),1.5% (inactive),–
Cc1ccnc(NS(=O)(=O)c2ccc(NC(=O)C3CCCO3)cc2)n1 (stereo not given),-3% (inactive),–
O=C(c1ccc(COc2ccc(F)cc2)o1)n1cc(Br)cn1,8% (inactive),–
CN1CCN(c2ccccc2NC(=O)c2cccc(OCc3ccccc3)c2)CC1,19% (inactive),–
Cc1cccc(C=Nc2ccc3c4c(cccc24)CC3)c1O,7.8% (inactive),–
CCCn1cnc2cc(NC(=O)c3ccco3)ccc21,10.4% (inactive),–
O=C(Nc1nc(-c2ccco2)c(-c2ccco2)s1)C1CC(=O)N(c2ccc3c(c2)OCCO3)C1 (stereo not given),66.7% (active),–
O=C(/C=C/c1ccc2c(c1)OCO2)Nc1nc(-c2ccc(F)cc2F)cs1,9.1% (inactive),–
Cc1c(CCC(=O)O)c(=O)oc2cc(OCc3cccc(F)c3)ccc12,16.2% (inactive),–
COc1cc(/C=N/n2cnnc2)ccc1OC(=O)c1ccco1,1.6% (inactive),–
CC(C(=O)O)N1C(=O)/C(=C/C=C/c2ccco2)SC1=S (stereo not given),77.7% (active),–
Fc1ccc(C2=Nc3cccc4cccc(c34)N2)cc1,-8.3% (inactive),–
CCn1c(=O)c(=O)[nH]c2cc(C(=O)Nc3ccc(S(=O)(=O)N4CCCC4)cc3)ccc21,19.2% (inactive),–
Cc1cccc(OCC(=O)N/N=C/C=C/c2ccco2)c1,59.6% (inactive),16
COC(=O)c1ccc(OCCOc2ccccc2C)cc1,26.5% (inactive),–
Cc1ccc(/C=C/C2=Cc3c(sc(NC(=O)CSc4n[nH]c(N)n4)c3C#N)C(C)(C)C2)o1,61.1% (active),–
O=C(OCc1cc(=O)n2c(n1)sc1ccccc12)c1cccc(O)c1,19.1% (inactive),–
CN1CCN(c2c(F)cc3c(=O)c(C(=O)O)cn(CCF)c3c2F)CC1,29.5% (inactive),–
Cc1[nH]c2ccccc2c1/C=N/Nc1nncn1N,-14.7% (inactive),–
O=C(CSc1nc2c(c(=O)n1-c1ccc(Cl)cc1)SCC2)NCC1CCCO1 (stereo not given),-0.5% (inactive),–
CCOc1ccc(S(=O)(=O)NCc2cccnc2)cc1C(C)C,1.4% (inactive),–
COc1ccc(Br)cc1C1CC(=O)N2CN(C)CSC2=C1C#N (stereo not given),87.7% (inactive),25.1
Brc1ccc(C2=Nc3cccc4cccc(c34)N2)o1,-20.5% (inactive),–
N#CC1=C(N)SC(N)=C(C#N)C1c1ccc([N+](=O)[O-])cc1,68.2% (inactive),5

Structure (SMILES),inhibition,inhibition [1] [%]
O=C(Nc1ccc(S(=O)(=O)Nc2nccs2)cc1)c1cccc(N2C(=O)c3ccccc3C2=O)c1,49.1% (inactive),–
Fc1cccc(Cl)c1CNn1cn[nH]c1=S,-3% (inactive),–
O=C1c2ccccc2C(=O)N1c1cccc(-c2nc3ccccc3o2)c1,19.2% (inactive),–
CCCCc1c(C)c(C#N)c2[nH]c3ccccc3n2c1=O,16.9% (inactive),–
COc1ccc(N2C(=O)N(Cc3cccc(F)c3)c3ccccc3S2(=O)=O)cc1,55.6% (active),–
COc1ccccc1/C=c1\sc2nc(-c3ccco3)nn2c1=O,35.1% (inactive),–
CC1CC(C)CN(C(=O)c2ccc3c(c2NCCO)C(=O)c2ccccc2C3=O)C1 (stereo not given),59% (active),–
CC(=O)Nc1ccc(OCCOc2ccc(/C=C3\C(=N)N4N=C(C)SC4=NC3=O)cc2)cc1,24.7% (inactive),–
CNC(=S)Nc1ccc(Nc2ccccc2)cc1,-5.3% (inactive),–
O=C(O)c1cccc(NC(=O)c2ccc3c(c2)C(=O)N(c2cccc([N+](=O)[O-])c2)C3=O)c1,26.4% (inactive),–
CCCCc1cc(=O)oc2cc(OCC(=O)N3CCC(C(N)=O)CC3)ccc12,8.7% (inactive),–
COc1ccc(-c2cc(-c3ccccc3)nc(=O)[nH]2)cc1,0.5% (inactive),–
CCN(CC)CCN(C(=O)c1ccc2c(c1)OCCO2)c1nc2ccc(C)cc2s1,-5.5% (inactive),–
CC(C)N(C(=O)Nc1ccc2nsnc2c1)C(C)C,60.7% (active),–
CCOc1cc(C2CC(=O)N3CN(C4CCCCC4)CSC3=C2C#N)ccc1O (stereo not given),62.4% (active),–
CCOC(=O)c1c(NC(=O)CN2CCN(C(=O)c3ccco3)CC2)sc(C(N)=O)c1C,0% (inactive),–
CCCCCCc1nc(C(N)=O)c2[nH]c(=O)n(-c3ccccc3F)c2n1,10.4% (inactive),–
N=C1S/C(=C\c2ccco2)C(=O)N1c1nccs1,50% (active),–
S=C(NCc1cccnc1)NCc1cccnc1,-3.7% (inactive),–
O=C(N/N=C/c1ccoc1)c1cc(O)cc(O)c1,18.3% (inactive),–
CCn1c(SCc2ccc(C)cc2)nnc1-c1cnccn1,1.9% (inactive),–
O=C(Nc1nc2ccccc2s1)c1cccc(S(=O)(=O)N2CCc3ccccc32)c1,8.8% (inactive),–
O=C(NNc1ccccc1)Nc1ccccc1F,-15.6% (inactive),–
Cc1ccccc1CN(c1ccc(C(=O)NCc2ccccn2)cc1)S(C)(=O)=O,-3.2% (inactive),–

# From PubChem BioAssay AID2073 (Sanford-Burnham Center for Chemical Genomics, 2009)
